In PubChem BioAssay (NCATS):
Records with an inconclusive call do not appear. A call without a number means that no potency is given here. Active and inactive are the calls of the source. Calls follow the shape of the dose curve; as a rule, active = well fitted inhibition curve with a large enough effect; inconclusive = small, poorly fitted or top-dose-only effect; inactive = no such curve, though single readings can be large or run the other way.

Test system: Zika virus NS2B-NS3 protease (unlinked complex)
Assay: Primary screen GU Rhodamine qHTS for Zika virus inhibitors: Unlinked NS2B-NS3 protease assay (AID 1347159); also: nearly all actives have a fitted effect of over 60% in size; also: potency is read from the fitted curve at half-maximal effect
Conditions: Recombinant ZIKV NS2B-NS3 protease, Rhodamine110 substrate fluorescence; series mostly up to 107 µM
How it was run: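 Noncovalent NS2B hydrophilic domain–NS3 protease domain complex (25 nM) preincubated 15 min at room temperature with compounds (up to 114 microM) in 10 mM Tris-HCl pH 8.0, 0.01% Tween 20; 1.5 microM Rhodamine110 substrate added, fluorescence change over 15 min fitted to Hill equation.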

`COc1ccc(CCN2CCN(CCCc3ccccc3)CC2)cc1OC` was tested. Which Potency did it give?
Its Potency is “inactive”.

`Cc1ccnc(NS(=O)(=O)c2ccc(NC(=O)Nc3ccc(S(=O)(=O)Nc4nccc(C)n4)cc3)cc2)n1` was tested. Which Potency did it give?
The Potency was “inactive”.

How did the Potency turn out when `COc1cc(Nc2ncc3c(n2)-c2ccc(Cl)cc2C(c2c(F)cccc2OC)=NC3)ccc1C(=O)O` was run?
The Potency was 20 µM (active).

Test system: Zika virus NS2B-NS3 protease (linked construct)
Assay: Primary screen NINDS Rhodamine qHTS for Zika virus inhibitors (AID 1347160); also: nearly all actives have a fitted effect of over 55% in size
Conditions: purified NS2B-NS3 protease, Rhodamine110 substrate fluorescence; series mostly up to 57.1 µM
How it was run: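 Purified linked NS2B-NS3 protease (NS2B hydrophilic domain joined to NS3 protease by flexible linker), 25 nM in 10 mM Tris-HCl pH 8.0, 0.01% Tween 20. Compounds titrated, 15 min preincubation at room temperature; 1.5 microM Rhodamine110 substrate, FITC fluorescence change over 15 min.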

For `COc1ccc(CCN2CCN(CCCc3ccccc3)CC2)cc1OC`, which Potency is on record?
The Potency was “inactive”.

For `C[C@@H]1CN(Cc2ccc(F)cc2)[C@@H](C)CN1C(=O)c1cc2c(C(=O)C(=O)N(C)C)cn(C)c2cc1Cl`, which Potency is on record?
The Potency was “inactive”.

Which Potency does the source give for `CN(C)C(=O)c1ccc(S(=O)(=O)c2ccc(NC(=O)[C@@](C)(O)C(F)(F)F)c(Cl)c2)cc1` here?
The Potency was “inactive”.

`O=C1CCCC2=C1C(c1[nH]ncc1Cl)N=C(Nc1nc3ccccc3o1)N2` (stereo not drawn) was tested. Which Potency did it give?
The Potency was “inactive”.

With `Clc1ccc(Nc2nnc(Cc3ccncc3)c3ccccc23)cc1` as the molecule, how does the Potency read?
The Potency was “inactive”.

For `CC1(C)CNc2cc(NC(=O)c3cccnc3NCc3ccncc3)ccc21`, which Potency is on record?
Its Potency is “inactive”.

Which Potency does the source give for `Cc1csc(NC(=O)c2sc3nc4c(c(C(F)(F)F)c3c2N)CCC4)n1` here?
The Potency was “inactive”.

`CN(C(=O)c1ccc(F)cc1C(F)(F)F)C1CCN(c2nnc(-c3ccnn3C)c3ccccc23)CC1` was tested. Which Potency did it give?
The Potency was “inactive”.

For `O=C(Nc1cccnc1)N1CCC(Cc2cccc(Oc3ccc(C(F)(F)F)cn3)c2)CC1`, which Potency is on record?
The Potency was “inactive”.

`CS(=O)(=O)c1cccc(CNc2nc(Nc3ccc4c(c3)CCC(=O)N4)ncc2C(F)(F)F)c1` was tested. Which Potency did it give?
The Potency was “inactive”.

`CCCS(=O)(=O)Nc1ccc(F)c(C(=O)c2c[nH]c3ncc(-c4ccc(Cl)cc4)cc23)c1F` was tested. Which Potency did it give?
The Potency was “inactive”.

For `Cn1cnc2c(F)c(Nc3ccc(Br)cc3Cl)c(C(=O)NOCCO)cc21`, which Potency is on record?
Its Potency is “inactive”.

For `CN(C)c1ccc(C2Nc3ccc4ccccc4c3C3=C2C(=O)CC(C)(C)C3)cc1Br` (stereo not drawn), which Potency is on record?
Its Potency is “inactive”.

How did the Potency turn out when `COc1cc2c(cc1OC)CN(CCc1ccc(NC(=O)c3cccc4c(=O)c5cccc(OC)c5[nH]c34)cc1)CC2` was run?
Its Potency is “inactive”.

With `CN(C)c1ccc(Nc2nc(N)n(C(=O)c3c(F)cccc3F)n2)cc1` as the molecule, how does the Potency read?
The Potency was “inactive”.

For `CC(C)(N)C(=O)N[C@H](COCc1ccccc1)C(=O)N1CCC2(CC1)CN(S(C)(=O)=O)c1ccccc12`, which Potency is on record?
The Potency was “inactive”.

How did the Potency turn out when `COc1ccccc1[C@H](c1cccc2ccccc12)[C@@](C)(C#N)C(=O)N1CCC(c2cccc(C(F)(F)F)c2)CC1` was run?
The Potency was “inactive”.

How did the Potency turn out when `CCc1cncnc1N1CCN(Cc2nc3ccc(C(F)(F)F)cc3[nH]2)CC1` was run?
Its Potency is “inactive”.

`OCCn1cc(-c2cnc3nnn(Cc4ccc5ncccc5c4)c3n2)cn1` was tested. Which Potency did it give?
Its Potency is “inactive”.

With `COc1cc(Nc2ncc3c(n2)-c2ccc(Cl)cc2C(c2c(F)cccc2OC)=NC3)ccc1C(=O)O` as the molecule, how does the Potency read?
The Potency was “inactive”.

How did the Potency turn out when `COc1nc(-c2ccc3c(c2)OCO3)n(-c2ccc(NC(=O)CSc3ccccc3)cc2)n1` was run?
The Potency was “inactive”.

For `CCc1cc(Nc2nccc(-c3c(-c4ccc(OC)c(C(=O)Nc5c(F)cccc5F)c4)nc4ccccn34)n2)c(OC)cc1N1CCC(N2CCN(S(C)(=O)=O)CC2)CC1`, which Potency is on record?
The Potency was “inactive”.

For `CCC(C)n1ncn(-c2ccc(N3CCN(c4ccc(OC[C@H]5CO[C@](Cn6cncn6)(c6ccc(Cl)cc6Cl)O5)cc4)CC3)cc2)c1=O` (stereo partly drawn), which Potency is on record?
Its Potency is “inactive”.

`N#CC[C@H](C1CCCC1)n1cc(-c2ncnc3[nH]ccc23)cn1` was tested. Which Potency did it give?
The Potency was “inactive”.

Which Potency does the source give for `CCOc1ccn(-c2ccc(F)cc2)c(=O)c1C(=O)Nc1ccc(Oc2ccnc(N)c2Cl)c(F)c1` here?
The Potency was “inactive”.
